A number with no mark means an inactive call. Records with an inconclusive call do not appear. Activity calls are given as the source filed them. Unless noted, the call rests on the fitted dose curve; in most records, active means well fitted curve in the direction sought with a large enough effect in the repeat runs; inconclusive means weak or mixed curves; inactive means no such curve, though single readings can be large; an effect the other way counts as inactive or inconclusive.

The values that follow come from PubChem BioAssay (Tox21).

Experiment [1] is described as follows: qHTS assay to identify small molecule antagonists of the glucocorticoid receptor (GR) signaling pathway - cell viability counter screen (AID 720693). Further: nearly all actives have a fitted effect of over 55% in size.
Experiment [2] in a line: qHTS assay for identifying genotoxic compounds that show differential cytotoxicity against isogenic chicken DT40 cell lines with known DNA damage response pathways - wild type cell line (AID 743012). Further: nearly all actives have a fitted effect of over 60% in size. Further: potency means the concentration at half of the fitted maximal effect. The method in brief:
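Cytotoxicity in repair-proficient parental chicken DT40 cells serves as the comparator for Rad54/Ku70- and Rev3-deficient lines. Cells were exposed to compounds for 40 h at 37 C/5% CO2, and ATP-based luminescence (CellTiter-Glo) measured viability.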
On the technique in general: In qHTS, concentration-response curves come from the screen itself.

Experiment [3] can be described thus: qHTS assay for identifying genotoxic compounds that show differential cytotoxicity against isogenic chicken DT40 cell lines with known DNA damage response pathways - Rev3 mutant cell line (AID 743014). Further: nearly all actives have a fitted effect of over 55% in size. Further: potency means the concentration at half of the fitted maximal effect.
Experiment [4] is described as follows: qHTS assay to identify small molecule antagonists of the androgen receptor (AR) signaling pathway - cell viability counter screen (AID 743033; further: nearly all actives have a fitted effect of over 45% in size).
Experiment [5] deals with Androgen receptor (Homo sapiens) (UniProt P10275). Briefly: qHTS assay to identify small molecule antagonists of the androgen receptor (AR) signaling pathway (AID 743035; active means well fitted inhibition curve with a large enough effect in the signal ratio in the repeat runs, not every such curve was filed as active; the % refers to the signal ratio; further: potency means the concentration at half of the fitted maximal effect). The procedure, abridged: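 Steps: seed AR-UAS-bla GripTite HEK293 cells, incubate 4 h at 37C; pin in test compound, then add agonist R1881; incubate 16 h at 37C; add LiveBLAzer B/G FRET substrate, 2 h at room temperature; read fluorescence.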
Chain of Androgen receptor (Homo sapiens) (P10275 whole entry, looked up): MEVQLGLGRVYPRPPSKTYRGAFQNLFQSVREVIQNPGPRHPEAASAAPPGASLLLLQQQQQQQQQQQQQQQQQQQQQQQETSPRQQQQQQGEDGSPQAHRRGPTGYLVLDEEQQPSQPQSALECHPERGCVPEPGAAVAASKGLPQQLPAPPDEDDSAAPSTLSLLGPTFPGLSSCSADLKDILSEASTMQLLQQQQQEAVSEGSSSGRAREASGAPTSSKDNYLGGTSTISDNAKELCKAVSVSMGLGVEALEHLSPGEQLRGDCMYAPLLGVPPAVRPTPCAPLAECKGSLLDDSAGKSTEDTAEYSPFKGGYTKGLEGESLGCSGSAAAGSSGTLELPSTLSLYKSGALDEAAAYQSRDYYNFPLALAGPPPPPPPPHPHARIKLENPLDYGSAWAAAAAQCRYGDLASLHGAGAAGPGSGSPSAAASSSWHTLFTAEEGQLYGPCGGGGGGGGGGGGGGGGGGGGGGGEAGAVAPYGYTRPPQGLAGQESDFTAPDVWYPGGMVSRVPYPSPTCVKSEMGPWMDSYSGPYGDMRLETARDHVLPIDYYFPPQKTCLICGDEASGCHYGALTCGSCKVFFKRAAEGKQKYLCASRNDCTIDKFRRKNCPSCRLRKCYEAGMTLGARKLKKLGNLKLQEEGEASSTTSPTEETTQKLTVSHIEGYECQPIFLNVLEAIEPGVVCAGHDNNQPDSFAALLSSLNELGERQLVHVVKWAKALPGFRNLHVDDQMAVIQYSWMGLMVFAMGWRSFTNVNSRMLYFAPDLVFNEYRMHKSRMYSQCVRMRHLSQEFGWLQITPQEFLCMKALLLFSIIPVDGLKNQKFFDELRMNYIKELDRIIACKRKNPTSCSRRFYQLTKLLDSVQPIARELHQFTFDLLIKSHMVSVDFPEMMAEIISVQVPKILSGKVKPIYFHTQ

Experiment [6] shares this target. Briefly: qHTS assay to identify small molecule agonists of the androgen receptor (AR) signaling pathway (AID 743036; active means well fitted activation curve with a large enough effect in the signal ratio in the repeat runs, with a control signal flat, not every such curve was filed as active; the % refers to the signal ratio). The procedure, abridged:
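Screening used 2,000 AR-bla HEK293 cells per well, treated 16 h at 37C with test compounds in DMSO alongside positive and DMSO-only controls; beta-lactamase activity was then read by LiveBLAzer B/G FRET fluorescence after 2 h at room temperature.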

The target is the same in experiment [7]. In words: qHTS assay to identify small molecule agonists of the androgen receptor (AR) signaling pathway using the MDA cell line (AID 743040; further: nearly all actives have a fitted effect of over 20% in size). The method in brief:
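Luciferase agonist assay: 16 h compound exposure at 37C without CO2 in MDA-kb2 AR-luc cells, whose MMTV promoter responds to both AR and GR. Luminescence measured after 30 min room-temperature incubation with ONE-Glo.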

Experiment [8] in a line: qHTS assay to identify small molecule antagonists of the androgen receptor (AR) signaling pathway using the MDA cell line - cell viability counter screen (AID 743041; further: nearly all actives have a fitted effect of over 45% in size; further: potency means the concentration at half of the fitted maximal effect). The method in brief:
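Viability read by CellTiter-Fluor fluorescence in the same wells as the antagonist screen, added after 15.5 h of a 16 h, 37C exposure. Human breast carcinoma MDA-kb2 AR-luc cells, compounds co-dosed with agonist R1881.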

In experiment [9] the target is Androgen receptor (Homo sapiens) (UniProt P10275). In words: qHTS assay to identify small molecule antagonists of the androgen receptor (AR) signaling pathway using the MDA cell line (AID 743042; further: nearly all actives have a fitted effect of over 55% in size; further: potency means the concentration at half of the fitted maximal effect). The procedure, abridged:
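Antagonist mode: compounds plus R1881 agonist added to MDA-kb2 AR-luc cells, incubated 16 h at 37C. Luciferase reporter luminescence quantified, with multiplexed CellTiter-Fluor readout for cell viability.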

Experiment [10] relates to thyroid hormone receptor (rat, GH3 cells). Briefly: qHTS assay to identify small molecule agonists of the thyroid receptor (TR) signaling pathway (AID 743066; calls by dose curve).
Experiment [11] addresses Estrogen receptor (Homo sapiens) (UniProt P03372). In words: qHTS assay to identify small molecule antagonists of the estrogen receptor alpha (ER-alpha) signaling pathway (AID 743069; active means well fitted curve in the direction sought with a large enough effect in the signal ratio in the repeat runs, not every such curve was filed as active; the % refers to the signal ratio; further: potency means the concentration at half of the fitted maximal effect). The procedure, abridged: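 Antagonist mode: compounds in DMSO were co-added with 17beta-estradiol to ER-alpha-bla HEK293 cells (2% charcoal-stripped serum) and left 18 h at 37C. Reporter inhibition was measured as FRET fluorescence after 2 h LiveBLAzer substrate at room temperature.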

The nature of experiment [12]: qHTS assay to identify small molecule antagonists of the estrogen receptor alpha (ER-alpha) signaling pathway - cell viability counter screen (AID 743074; calls by dose curve;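 further: HEK293 cells carrying ER-alpha-UAS-bla reporter stimulated with 17beta-estradiol; nearly all actives have a fitted effect of over 45% in size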).
For experiment [13], the target named is Estrogen receptor (Homo sapiens) (UniProt P03372). Briefly: qHTS assay to identify small molecule agonists of the estrogen receptor alpha (ER-alpha) signaling pathway (AID 743075; calls by dose curve;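 further: HEK293 GripTite cells with ER-alpha and UAS-driven beta-lactamase reporter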).
Chain of Estrogen receptor (Homo sapiens) (P03372 whole entry, looked up): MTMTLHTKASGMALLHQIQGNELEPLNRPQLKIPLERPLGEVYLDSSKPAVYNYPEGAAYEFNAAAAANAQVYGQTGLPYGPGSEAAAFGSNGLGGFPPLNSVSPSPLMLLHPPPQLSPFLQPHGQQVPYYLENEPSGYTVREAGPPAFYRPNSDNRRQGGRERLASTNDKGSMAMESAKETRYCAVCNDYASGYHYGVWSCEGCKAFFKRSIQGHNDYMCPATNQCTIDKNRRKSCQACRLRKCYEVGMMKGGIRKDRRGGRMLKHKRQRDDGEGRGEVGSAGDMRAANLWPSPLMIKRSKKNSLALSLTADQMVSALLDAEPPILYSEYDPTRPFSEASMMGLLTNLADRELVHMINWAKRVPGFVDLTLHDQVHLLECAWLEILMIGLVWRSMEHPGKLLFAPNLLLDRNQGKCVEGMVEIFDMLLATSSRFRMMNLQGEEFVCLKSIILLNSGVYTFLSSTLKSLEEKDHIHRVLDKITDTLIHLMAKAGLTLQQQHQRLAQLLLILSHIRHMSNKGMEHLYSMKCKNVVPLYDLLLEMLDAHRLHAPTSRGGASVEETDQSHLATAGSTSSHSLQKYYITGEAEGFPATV
Experiment [14] shares this target. Briefly: qHTS assay to identify small molecule agonists of the estrogen receptor alpha (ER-alpha) signaling pathway using the BG1 cell line (AID 743079). Further: nearly all actives have a fitted effect of over 20% in size.
Experiment [15] in a line: qHTS assay to identify small molecule antagonists of the estrogen receptor alpha (ER-alpha) signaling pathway using the BG1 cell line (AID 743080; calls by dose curve;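 further: BG1 cells stimulated with 17beta-estradiol alongside compound; nearly all actives have a fitted effect of over 25% in size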; further: potency means the concentration at half of the fitted maximal effect). The procedure, abridged: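 Quantitative HTS on the Tox21 10K library: BG1 cells with endogenous ER-alpha and ERE-luciferase reporter, 17beta-estradiol stimulation, 21.5 h compound exposure, luminescence endpoint with parallel fluorescence cytotoxicity counter-read.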

The nature of experiment [16]: qHTS assay to identify small molecule antagonists of the estrogen receptor alpha (ER-alpha) signaling pathway using the BG1 cell line - cell viability counter screen (AID 743081).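 Further: compound given together with 17beta-estradiol as the ER stimulus; series mostly up to about 70 µM; nearly all actives have a fitted effect of over 45% in size.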
Another experiment has as its target Aromatase (Homo sapiens) (UniProt P11511). In words: qHTS assay to identify aromatase inhibitors (AID 743083). Further: series mostly up to about 70 µM; nearly all actives have a fitted effect of over 55% in size.
Experiment [17] can be described thus: qHTS assay for identifying genotoxic compounds that show differential cytotoxicity against isogenic chicken DT40 cell lines with known DNA damage response pathways - Rad54/Ku70 mutant cell line (AID 743015). Further: nearly all actives have a fitted effect of over 60% in size. Further: potency means the concentration at half of the fitted maximal effect.
The nature of experiment [18]: qHTS assay to identify small molecule antagonists of the thyroid receptor (TR) signaling pathway (AID 743065). Further: nearly all actives have a fitted effect of over 55% in size. Further: potency means the concentration at half of the fitted maximal effect. The procedure, abridged:
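Antagonism measured as loss of luciferase signal in GH3 cells stably carrying a TRE-luciferase reporter, co-treated with compound and T3 (1 nM final) for 23.5 h at 37 C. Viability was read in the same well by CellTiter-Fluor.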

Experiment [19] in a line: qHTS assay to identify small molecule antagonists of the thyroid receptor (TR) signaling pathway - cell viability counter screen (AID 743064). Further: nearly all actives have a fitted effect of over 50% in size. The procedure, abridged:
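Viability of T3-stimulated (1 nM final) GH3.TRE-Luc cells is measured by CellTiter-Fluor fluorescence after 23.5 h compound exposure at 37 °C plus 30 min reagent incubation.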

Chain of Aromatase (Homo sapiens) (P11511 whole entry, looked up): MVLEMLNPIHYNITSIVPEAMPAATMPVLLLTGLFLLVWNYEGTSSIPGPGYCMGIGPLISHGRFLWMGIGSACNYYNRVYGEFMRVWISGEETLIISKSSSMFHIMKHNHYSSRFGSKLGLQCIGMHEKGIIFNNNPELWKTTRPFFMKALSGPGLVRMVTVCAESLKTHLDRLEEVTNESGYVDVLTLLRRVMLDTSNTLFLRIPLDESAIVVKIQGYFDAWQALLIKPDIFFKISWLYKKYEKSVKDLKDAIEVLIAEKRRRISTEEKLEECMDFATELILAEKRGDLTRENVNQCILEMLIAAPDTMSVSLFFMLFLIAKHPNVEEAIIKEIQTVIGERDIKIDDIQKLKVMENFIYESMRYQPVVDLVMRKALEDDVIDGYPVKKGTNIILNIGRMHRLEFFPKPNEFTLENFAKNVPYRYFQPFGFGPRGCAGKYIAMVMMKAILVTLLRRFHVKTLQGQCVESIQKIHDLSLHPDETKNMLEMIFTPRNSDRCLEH

In the case of `CCCCCCCCCCCCCCCCOS(=O)(=O)O`, the Potency entry in experiment [1], in [2], in [3], in experiment [4], in experiment [5] and in experiment [6] was “inactive” in each case. Moreover, the Potency result in experiment [7], in [8], in experiment [9], in [10], in [11] and in experiment [12] was “inactive” throughout. Besides, the Potency entry (in experiment [13]; in experiment [14]; in experiment [15]; in experiment [16]; with Aromatase (Homo sapiens)) was “inactive” throughout.
`COC(C)(C)CCO`: the Potency entry in experiment [1], in experiment [2], in [3], in experiment [17], in experiment [8] and in experiment [18] was “inactive” in each case. In addition, the Potency result (in experiment [10]; in [12]; in [16]; with Aromatase (Homo sapiens)) was “inactive” each time.
Turning to `CCOC(=O)NCCOc1ccc(Oc2ccccc2)cc1`, the Potency result in [1], in [18], in experiment [10], in [12] and in experiment [16] was “inactive” each time. Also, the Potency in experiment [2] was 61.1 µM (active); in experiment [3] it was 68.6 µM (active); in [17] it was 61.1 µM (active); in experiment [11] it was 38.9 µM [inhibitor] (active); in experiment [15] it was 61.1 µM (active).
Take `NC(=O)C(c1ccccc1)(c1ccccc1)[C@@H]1CCN(CCc2ccc3c(c2)CCO3)C1`: the Potency entry in experiment [1], in experiment [4], in experiment [11], in [12], in [13] and in experiment [14] was “inactive” throughout. For the same compound, the Potency entry (in experiment [15]; in experiment [16]; with Aromatase (Homo sapiens)) was “inactive” each time. For the same compound, the Potency in experiment [2] was 11.9 µM (active); in experiment [3], 18.8 µM (active); in experiment [18] it was 26.6 µM (active).
With `C=C(C)C(=O)OCCOCC`, the Potency entry in experiment [1], in experiment [2], in [3], in experiment [4], in experiment [8] and in [19] was “inactive” each time. The Potency result in experiment [18], in experiment [10], in experiment [11], in experiment [12], in experiment [13] and in experiment [14] was “inactive” each time. Besides, the Potency entry (in experiment [15]; in experiment [16]; in the experiment with Aromatase (Homo sapiens)) was “inactive” each time.
Regarding `COc1cc2nc(N(C)CCCNC(=O)C3CCCO3)nc(N)c2cc1OC` (configuration not stated), the Potency entry in experiment [1], in experiment [2], in [3], in experiment [4], in experiment [8] and in [19] was “inactive” each time. For the same compound, the Potency entry in experiment [18], in [10], in experiment [11], in [12], in [13] and in experiment [14] was “inactive” throughout. Besides, the Potency entry (in experiment [15]; in experiment [16]; with Aromatase (Homo sapiens)) was “inactive” throughout.
As to `Cc1nn(C)c(Oc2ccccc2)c1/C=N/OCc1ccc(C(=O)OC(C)(C)C)cc1`, the Potency entry in experiment [1], in experiment [6] and in experiment [7] was “inactive” in each case. The Potency was 0.0022 µM (active) in experiment [2]; 0.0024 µM (active) in experiment [3]; 0.123 µM (active) in experiment [5]; 0.0077 µM (active) in experiment [8]; 0.0024 µM (active) in experiment [9].
Regarding `CCN(CC)CCNC(=O)c1cc(Br)c(N)cc1OC`, the Potency result in experiment [1], in [2], in experiment [17], in [4], in [8] and in [18] was “inactive” each time. Also, the Potency result in experiment [10], in [11], in [12], in experiment [13], in experiment [14] and in [15] was “inactive” in each case. The Potency result (in [16]; with Aromatase (Homo sapiens)) was “inactive” throughout.
On to `CC(C)Nc1ccc(NC(C)C)c2c1C(=O)c1ccccc1C2=O`, for which the Potency result in experiment [1], in experiment [2], in [17], in [4], in [8] and in experiment [19] was “inactive” throughout. For the same compound, the Potency result in [18], in experiment [10], in experiment [11], in experiment [12], in experiment [13] and in experiment [14] was “inactive” each time. The Potency result (in experiment [16]; with Aromatase (Homo sapiens)) was “inactive” in each case.
Turning to `CCCCOC(=O)CCCCCCCC(=O)OCCCC`, the Potency entry in experiment [1], in experiment [2], in [17], in experiment [4], in [8] and in experiment [19] was “inactive” in each case. Moreover, the Potency result (in experiment [18]; in [10]; in experiment [12]; in experiment [16]; with Aromatase (Homo sapiens)) was “inactive” each time.
With `CCCCC`, the Potency entry in experiment [1], in experiment [2], in experiment [3], in experiment [8], in [18] and in experiment [10] was “inactive” in each case. The Potency result in experiment [12] and in experiment [16] was “inactive” throughout.
For `CCCCCCCCCCCCCCOS(=O)(=O)O`, the Potency entry in experiment [1], in experiment [2], in experiment [8], in experiment [10], in [11] and in experiment [12] was “inactive” each time. Moreover, the Potency entry (in experiment [13]; in experiment [14]; in [15]; in [16]; with Aromatase (Homo sapiens)) was “inactive” each time. The Potency in experiment [18] is 48.6 µM (active).
Regarding `OC(CN1CCC(Cc2ccc(F)cc2)CC1)c1ccc(Cl)cc1` (configuration not stated), the Potency entry in experiment [1], in [4], in experiment [5], in experiment [6], in experiment [7] and in experiment [8] was “inactive” throughout. Moreover, the Potency result (in experiment [9]; in [10]; in experiment [12]; in experiment [16]; with Aromatase (Homo sapiens)) was “inactive” throughout. In addition, the Potency in [3] was 1.68 µM (active); in experiment [17], 2.11 µM (active).
As for `Cc1ccccc1S(=O)(=O)O`, the Potency entry in experiment [1], in [3], in [17], in experiment [4], in [8] and in [19] was “inactive” each time. Also, the Potency result in experiment [18], in [10], in experiment [12] and in experiment [16] was “inactive” in each case.
Turning to `CC1=CCCC(C)(C)C12CCC(C)O2` (configuration not stated), the Potency entry in experiment [1], in experiment [8], in [18], in [10], in [12] and in experiment [16] was “inactive” throughout. Moreover, the Potency in [2] was 24.3 µM (active); in experiment [17] it was 13.7 µM (active).
